About 290 (0.32%) of roughly 91,000 compounds were called active. About 7% were inconclusive and are not listed. Calls come from the whole dose curve; as a rule, active = well fitted inhibition curve with a large enough effect; inconclusive = small, poorly fitted or top-dose-only effect; inactive = no such curve, though single readings can be large or run the other way. What follows is part of a selection rich in actives, with near analogues and random picks from the rest.
target: Single-stranded DNA cytosine deaminase (Homo sapiens) (UniProt Q9GZX7); experiment: Primary qHTS assay for inhibitors of Activation Induced Cytidine Deaminase (AID): AID signal; settings: AID deamination FRET fluorescence, UDG-coupled, 4 h; series mostly up to 115 µM; activity change, negative = inhibition: at the top concentration; note: nearly all actives have a fitted effect of over 25% in size
Sequence (Q9GZX7 whole entry, looked up): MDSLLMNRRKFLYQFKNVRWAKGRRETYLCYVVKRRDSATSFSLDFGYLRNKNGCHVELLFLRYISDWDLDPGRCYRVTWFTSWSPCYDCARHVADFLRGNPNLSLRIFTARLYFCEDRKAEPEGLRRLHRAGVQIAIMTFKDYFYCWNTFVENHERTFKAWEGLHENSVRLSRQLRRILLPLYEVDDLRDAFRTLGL
Text: Assay Provider (PI) Patricia Gearhart Ph.D.
National Institute on Aging
National Institute of Health (NIH), Bethesda, MD
Assay Provider (PI) Rahul Kohli Ph.D.
Perelman School of Medicine
University of Pennsylvania, Philadelphia, PA
Activation-Induced Deaminase (AID) is a cytosine deaminase which converts cytosine into uracil within stretches of ssDNA. The presence of uracil in DNA initiates a cascade of mutagenic DNA repair to introduce point mutations and DNA double strand breaks. Specific targeting of AID to the immunoglobulin heavy chain loci (Igh) promotes mutagenesis in the antibody variable region for somatic hypermutation (SHM) or switch regions leading to class switch recombination (CSR). However, AID also plays a role in accumulating unnecessary mutations across the genome. Mis-targeting of AID results in the initiation of tumor development and leads to greater drug resistance among cancer cells when continually expressed. To identify an AID inhibitor, a small molecule library will be screened in collaboration with NCATS core facility at NIH. To confirm biological function, inhibitors will be examined in an in vitro murine B-cell activation assay and subsequent secondary validation screens. Top molecules will be further screened to identify inhibitory efficacy against a wild type primary splenocytes assay. Using these approaches, we hope to identify a small molecule with great efficacy and low toxicity for use as a molecular probe to further characterize AID's intricacies, or even as a therapeutic.
A FRET based analysis of cytosine deamination, was developed to identify potential inhibitors of AID catalytic activity. This screen has two signal output, Read 1 evaluates the AID inhibition response. The second readout (Read 2) evaluates UDG response and is uses as a counterscreen to exclude false positive inhibitors. Inhibition in AID and inactivity in the UDG signal is the desired outcome for this assay.
SEQUENCE No. (e.g., 1, 2, 3, etc.); […] (e.g., Cells, Incubation, Reagent, etc.); VALUE; DESCRIPTION
1a; Reagent; 3 uL; [4/3x] 1 uM AID/2.67 U/mL UDG
1b; Reagent; 3 uL; 2 U/mL UDG
1c; Reagent; 3 uL; 1 uM AID
2a; Compound; 46 nL; Follow-up plates (0.64 uM - 10 mM)
2b; Control; 46 nL; ATA ([…] - 10 mM)
3; Time; 10 min; incubation at room temperature
5; Time; 4 hr; incubation at room temperature
6; Reagent; 4 uL; [2x] 250 mM NaOH
7; Time; 15 sec; centrifuge at 1000 rpm
8; Time; 30 min; incubation at room temperature
9a; Detection; fluorescence (Read 1: AID); EnVision (PerkinElmer) plate reader, 540 excitation and 590 emission filters
9b; Detection; fluorescence (Read 2: UDG); EnVision (PerkinElmer) plate reader, 560 excitation and 665 emission filters
NOTES (numbers refer to sequence above)
1a; Reagents were dispensed in a medium-binding black solid-bottom Greiner plates (789176F) using a BioRptr liquid dispenser. Dispense 3 uL of [4/3x] 1 uM AID (provided by Kohli lab) and [4/3x] 2 U/mL UDG (NEB M0280L) into columns 1, 2, 5 to 48.
1b; Dispense 3 uL of [4/3x] 2 U/mL UDG into column 3.
1c; Dispense 3 uL of [4/3x] 1 uM AID into column 4.
2a; Compound (7-points [uM] (0.64; 3.2; 16; 80; 400; 2,000; 10,000; 20,000) double pin-transferred (Dip Factor = 2) using the Kalypsys (Wako USA) pintool equipped with a 1536 pinhead for a final concentration range of 7.32 nM - 114 uM.
2b; 10 mM Aurintricarboxylic Acid (Sigma A1895) (ATA, 8-point, n = 2, 1:2.5 dilution in column 2) double pin-transferred (Dip Factor = 2) using the Kalypsys (Wako USA) pintool equipped with a 1536 pinhead for a [final] range of 186 nM - 114 uM.
3; Room temperature incubation.
4; Dispense 1 uL of substrate mixture from the Kohli lab [4x] […] DJC20 and [4x] 250 nM DJC23 into columns 1 to 48 .
5; Room temperature incubation.
6; Dispense 4 uL of substrate mixture [2x] 250 mM NaOH into columns 1 to 48.
7; Centrifugation step to remove bubbles.
8; Room temperature incubation
9a; Fluorescence signal (column label AID) was read using the EnVision plate reader. […]
% is set by controls: 0 for no effect and ±100 for the full control effect; potency is the fitted concentration of half-maximal effect.

Activity change, negative = inhibition, inactive:
Cc1cn[nH]c1C#N 4.84%
Cc1cccc2c(=O)c(-c3ccccc3)c(NC(=O)c3ccc([N+](=O)[O-])cc3)oc12 -3.76%
COC(=O)COc1cccc(C(=O)Nc2ccc(-c3nc4ccccc4o3)cc2)c1 2.24%
O=C(COC(=O)CC12CC3CC(CC(C3)C1)C2)Nc1ccc([N+](=O)[O-])cc1C(F)(F)F -2.15%
CCOC(=O)C1=C(CN(CCOC)Cc2ccco2)NC(=O)NC1c1cccc(OC)c1OC (stereo not drawn) -4.9%
CCCCc1c(C)nc2c(Cl)cccc2c1Cl -2.47%
Cc1ccc(-c2cc3ccccc3n2C)cc1 39.1%
COc1ccccc1N1CCN(CCCNC(=O)c2cnn(-c3ccccc3Cl)c2C2CCN(C(=O)OC(C)(C)C)CC2)CC1 -26.5%
COC(=O)Cc1c(C)c2ccc(OCc3ccc(F)cc3)cc2oc1=O -9.33%
C=CCn1c(Oc2ccc(F)cc2)nc2c1c(=O)n(C)c(=O)n2C -10%
Cc1nn(CCC(=O)Nc2c(Cl)cccc2Cl)c(=O)c(C#N)c1C 14.8%
C=CCn1c(SCC(=O)Nc2ccccc2)nc2c1c(=O)n(C)c(=O)n2C -4.76%
O=C1SCCC1NC(=O)C(Sc1ccccc1)c1ccccc1 (stereo not drawn) -6.8%
CCCn1c2ccccc2c2cnn(CC(=O)NCCCOC(C)C)c(=O)c21 7.63%
COc1ccc(-c2cc(COC(=O)Cc3cccc(F)c3)on2)cc1 3.81%
COc1ccc(S(=O)(=O)N2CCc3c(c(-c4nnc(SC)n4C)nn3C)C2)cc1 -13.2%
O=C(CCCOC(=O)c1cc(Cl)ccc1[N+](=O)[O-])c1ccc(Br)cc1 0.291%
CCn1c(SC(C)c2nnc(-c3ccccc3)o2)nc2ccccc2c1=O (stereo not drawn) -21%
COc1ccc(-c2cc3c(=O)n(CC(=O)NCc4cccc(Br)c4)ncn3n2)cc1 -2.07%
CCCCCOC(=O)CSc1nc2c(c(=O)[nH]c(=O)n2C)n1CCC -11.6%
Cc1ccc2[nH]c(=S)nc(-c3ccccc3)c2c1 -5.12%
Cc1ccccc1NC(=O)c1cc2c(=O)n3cccc(C)c3nc2n1Cc1ccccc1 -5.68%
Cc1cccc(C)c1-n1ncc(C(=O)NCCCN2CCCCC2)c1C1CCN(C(=O)OC(C)(C)C)CC1 -19.3%
N#C/C(=C/c1cccc([N+](=O)[O-])c1)c1ccc(C(F)(F)F)cn1 -16.6%
O=[N+]([O-])c1ccc2nc(Cl)ccc2c1 20%
Cn1nc(C(F)(F)F)c(Cl)c1C(=O)NC1CCCC1 0.508%
CCn1nc(C)cc1-c1nn2c(-c3cccc(Cl)c3Cl)nnc2s1 -5.05%
CC(C)(C)OC(=O)N1CCC(c2c(C(=O)N3CCN(c4cccc(Cl)c4)CC3)cnn2-c2cccc(Cl)c2)CC1 -19.6%
Cc1ccccc1C(C)NC(=O)c1cc(-c2ccccc2)n[nH]1 (stereo not drawn) -6.39%
O=C(CCCCC(=O)OCC(=O)c1ccc(Br)cc1)OCC(=O)c1ccc(Br)cc1 19.4%
O=C1CCCc2nccc(-c3ccc(Cl)cc3)c21 -2.16%
O=C(O)c1ccc(-c2ccccc2)cc1C(=O)O 4.53%
Cc1n[nH]c(=O)c2c(NC(=O)CSc3nnc(C4CC4)n3Cc3ccccc3)oc(C)c12 11.5%
CCn1c(SCC(=O)c2ccc(Cl)cc2Cl)nnc1-c1cnccn1 -7.85%
O=C(Cc1ccc(Cl)c(Cl)c1)NCC1CN(Cc2ccccc2)CCO1 (stereo not drawn) -0.709%
CCn1ccc(C(=O)Nn2c(C)nc3sc4c(c3c2=O)CCC(C)C4)n1 (stereo not drawn) 1.64%
O=[N+]([O-])/C=C/c1ccc(-c2ccccc2)o1 -1.14%
O=C(OCC(=O)C12CC3CC(CC(C3)C1)C2)c1ccccc1Cl -5.72%
Cc1cc2c(cc1C)NC(CC(=O)Nc1ccc(C(F)(F)F)cc1)C(=O)N2 (stereo not drawn) 5.04%
Cc1ccc(CN2CCC(CNC(=O)c3cnn(-c4ccc(C)cc4)c3C3CCN(C(=O)OC(C)(C)C)CC3)CC2)cc1 -21.8%
CN(CCOC(=O)c1cccs1)Cc1ccccc1 -1.32%
CCOc1ccc(C(=O)Nc2ccc3nc4c(c(Nc5ccccc5OC)c3c2)CCCC4)cc1 -3.06%
CCCn1c2ccccc2c2cnn(CC(=O)N3CCCC(C(=O)OCC)C3)c(=O)c21 (stereo not drawn) -20.2%
Cc1[nH]nc2c1C(c1cccc(OCc3ccc(Cl)cc3)c1)C(C#N)=C(N)O2 (stereo not drawn) 8.28%
COC(=O)c1ccc(NC(=O)c2noc3c2COc2ccc(C)cc2-3)cc1 1.38%
Cc1ccc(Nc2c3c(nc4ccccc24)CCC3)cc1 -5.61%
COC(=O)Cc1c(C)c2ccc(OCc3cccc(Cl)c3)cc2oc1=O -4.26%
Cc1nn(CC(=O)N(CC2CCOC2)C2CC2)c(=O)c2ccccc12 (stereo not drawn) 1.88%
O=C(O)CC(NC(=O)Cc1cccc(F)c1)c1ccc(F)cc1 (stereo not drawn) -2.56%

Potency, active:
Cc1nc2nc(SCC(=O)N(Cc3ccccc3)C(C)C)nn2c(C)c1Cc1ccccc1Cl 22.4 µM
COc1ccccc1CN1CCC(CNC(=O)c2cnn(-c3cccc(Cl)c3)c2C2CCN(C(=O)OC(C)(C)C)CC2)CC1 44.7 µM
O=C(C1CCC(Cn2c(=O)c3sccc3n(Cc3ccccc3F)c2=O)CC1)N1CCCCC1 (stereo not drawn) 25.1 µM
C[N+](C)(CCCCCC[N+](C)(C)CCCN1C(=O)c2cccc3cccc(c23)C1=O)CCCN1C(=O)c2cccc3cccc(c23)C1=O 4.47 µM

Source: PubChem BioAssay AID1347428 (National Center for Advancing Translational Sciences (NCATS), 2020)
